# Reference: the supplement of paper PMC11150407
# Where a name gives a salt, the structure may show the parent alone. Among all 2,100 compounds or so, about 180 (8.6%) showed an effect of 50% or more. The entries come from a sample that favours strong results as a whole.
# Tested on: MOLM1 and UCSD/AML1 (averaged)
# Experiment: cell viability relative to DMSO control (POC); higher = less growth inhibition
# Details: 1 µM; 72 h
# Description: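 Primary viability screen in the 3q26 EVI1-high AML cell lines MOLM1 and UCSD/AML1 (1.5e3 cells/well, 384-well), compounds at 1 uM for 72 h. ATP CellTiter-Glo read-out given as percent of viable cells over DMSO control (POC), averaged over duplicates. DMSO was the negative control and 5 uM etoposide the positive control. This mapping covers the MicroSource Spectrum and Selleck anticancer libraries (drug names).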
row,SMILES,cell viability [%]
1,CC(C)CCC[C@@H](C)[C@H]1CC[C@H]2[C@@H]3CC=C4CC(=O)CC[C@]4(C)[C@H]3CC[C@]12C,87.5
2,COC(=O)c1c(OC)cc2c(c1C)Oc1c(Cl)c(O)c(Cl)c(C)c1C(=O)O2,107
3,OC(Cn1cncn1)(Cn1cncn1)c1ccc(F)cc1F,95.1
4,Cc1c(NC(=O)OC[C@@H]2COCCN2)cn2ncnc(Nc3ccc4c(cnn4Cc4cccc(F)c4)c3)c12,119
5,C=C1C2CC[C@@]3(C)[C@H](c4ccoc4)OC(=O)C[C@]13O[C@H]1CC(=O)C(C)(C)[C@H](C(O)C(=O)OC)[C@@]21C (stereo partly specified),99.4
6,CC(C)C[C@H](NC(=O)CNC(=O)c1cc(Cl)ccc1Cl)B(O)O [Ixazomib (MLN2238)],1.39
7,O=C(CNC(=O)c1ccc(Cl)cc1)NO,107
8,CC(C)C[C@H](NC(=O)CNC(=O)c1cc(Cl)ccc1Cl)B1OC(=O)C(CC(=O)O)(CC(=O)O)O1,1.16
9,CC(=O)Oc1ccc2c(c1)CC[C@@H]1[C@@H]2CC[C@]2(C)[C@@H](OC(C)=O)CC[C@@H]12,87.5
10,O=C(O)Cc1cc(I)c(Oc2cc(I)c(O)c(I)c2)c(I)c1,97.8
11,CC(=O)O[C@@H]1C[C@H]2C(C)(C)C(=O)C=C[C@]2(C)[C@H]2CC[C@@]3(C)[C@H](c4ccoc4)OC(=O)[C@H]4O[C@]43[C@@]21C,82.8
12,COC1(C)CCC2OC2(C)CCC2C1CC2(C)C (stereo unspecified),102
13,CC(C)=CCC[C@](C)(O)C1CC=C(C)CC1 (stereo partly specified),105
14,COc1cc2nccc(Oc3ccc(NC(=O)Nc4cc(C)on4)c(Cl)c3)c2cc1OC [Tivozanib (AV-951)],31.8
15,COc1cc2nccc(Oc3ccc(NC(=O)NC4CC4)c(Cl)c3)c2cc1C(N)=O [E7080 (Lenvatinib)],58
16,O=C(Oc1cc(O)cc2c1C[C@@H](OC(=O)c1cc(O)c(O)c(O)c1)[C@@H](c1cc(O)c(O)c(O)c1)O2)c1cc(O)c(O)c(O)c1,104
17,Cc1cc(O)c(C=O)c2c1C(=O)Oc1c(COC(=O)/C=C/C(=O)O)c(O)c(C(=O)O)c(C)c1O2,104
18,Cc1ccc2c(=O)c3cccc(CC(=O)O)c3oc2c1C,99.8
19,Cc1coc2c1C(=O)C(=O)c1c-2ccc2c1CCCC2(C)C,118
20,C=C[C@@H](C1=CC(=O)C(OC)=C(OC)C1=O)c1ccccc1,8.05
21,C=CC(C1=CC(=O)C(OC)=CC1=O)c1ccccc1 (stereo unspecified),79.2
22,C=CC(C1=CC(=O)C=CC1=O)c1ccccc1 (stereo unspecified),103
23,CC1=C2C(O)C(=O)OC3CC4C(C)(C)C(=O)C=C[C@]4(C)C(CC1)[C@]23C (stereo partly specified),89.3
24,CCCS(=O)(=O)Nc1ccc(F)c(C(=O)c2c[nH]c3ncc(-c4ccc(Cl)cc4)cc23)c1F [Vemurafenib (PLX4032)],114

row,SMILES,cell viability [%]
1,COc1ncc(-c2ccc3nccc(-c4ccnnc4)c3c2)cc1NS(=O)(=O)c1ccc(F)cc1F,12.4
2,COc1ccc2c(C)cc(=O)oc2c1,110
3,COC(=O)CC1C(C)(C)C(OC(C)=O)[C@@H]2[C@@H](OC(C)=O)[C@]34O[C@@]2(O)[C@]1(C)C3CC[C@]1(C)C4=CC(=O)O[C@H]1c1ccoc1 (stereo partly specified),83.6
4,O=C(OCC(O)CO)c1ccccc1Nc1ccnc2cc(Cl)ccc12 (stereo unspecified),104
5,O=C(NOCC1CC1)c1ccc(F)c(F)c1Nc1ccc(I)cc1Cl,33.2
6,O=C(NOC[C@H](O)CO)c1ccc(F)c(F)c1Nc1ccc(I)cc1F,49.5
7,"NC(C(=O)O)C(O)C(=O)O (stereo not drawn) [d,l-threo-3-HYDROXYASPARTIC ACID]",129
8,CC(=O)OC1CCC2(C)C(=CCC3C2CCC2(C)C(C(C)CCCC(C)C)CCC32)C1 (stereo unspecified),97.3
9,COc1cc(O)cc(OC)c1OC,95.9
10,COC(=O)/C(=C1/OC(=O)C(c2ccccc2)=C1O)c1ccccc1,102
11,Cc1cc(Nc2cc(N3CCN(C)CC3)nc(/C=C/c3ccccc3)n2)n[nH]1,19.9
12,C[C@@H](N)[C@H]1CC[C@H](C(=O)Nc2ccncc2)CC1,102
13,"Cc1cc(Nc2cc(N3CCN(C)CC3)nc(Sc3ccc(NC(=O)C4CC4)cc3)n2)n[nH]1 [VX-680 (MK-0457, Tozasertib)]",22
14,COc1cc2oc3cc(OC)c(OC)c(CC=C(C)C)c3c(=O)c2c(OC)c1CC=C(C)C,104
15,O=c1cc(-c2ccccc2)oc2cc(O)c(O)c(O)c12,86
16,CC1(C)C(O[C@@H]2OC[C@@H](O)[C@H](O)[C@H]2O)CC[C@]23CC24CC[C@]2(C)[C@@H]([C@@]5(C)CC[C@@H](C(C)(C)O)O5)[C@H](O)C[C@@]2(C)C4C[C@@H](O[C@@H]2O[C@H](CO)[C@@H](O)[C@H](O)[C@H]2O)C13 (stereo partly specified),91.9
17,CC(C)[C@@H]1CC[C@@H](C)C[C@H]1OC(=O)c1ccccc1,109
18,NC(=O)NCCC[C@H](N)C(=O)O,93.7
19,C=CCCCCCCCCCCCc1ccco1,109
20,Nc1cc(C(F)(F)F)c(-c2cc(N3CCOCC3)nc(N3CCOCC3)n2)cn1,26.9
21,COc1c(CC(=O)c2cc3c(cc2O)OC(C)(C)C(O)C3)ccc2c1C=CC(C)(C)O2 (stereo unspecified),98
22,N[C@@H](C(=O)O)[C@@H](O)[C@H](O)[C@H](O)CO,106
23,CCNC(=O)CC[C@H](N)C(=O)O,92.2
24,Cc1cccc(Nc2nc(-c3ccncc3)cs2)c1,98.9

row,SMILES,cell viability [%]
1,Cc1ccc(NC(=O)c2ccc(CN3CCN(C)CC3)cc2)cc1Nc1nccc(-c2cccnc2)n1 [Imatinib Mesylate],37.8
2,Cc1cn(-c2cc(NC(=O)c3ccc(C)c(Nc4nccc(-c5cccnc5)n4)c3)cc(C(F)(F)F)c2)cn1 [Nilotinib (AMN-107)],50.6
3,Cc1ccc(NC(=O)c2ccc(CN3CCN(C)CC3)cc2)cc1Nc1nc(-c2cccnc2)cs1 [Masitinib (AB1010)],25.7
4,CO[C@H]1[C@H](O)[C@@H](O)[C@H](O)[C@H](O)[C@H]1O,95.8
5,COc1ccc2c(=O)c(OC)c(-c3ccccc3)oc2c1,89.8
6,COc1cc(-c2coc3cc(OC)c(OC)c(OC)c3c2=O)cc(OC)c1OC,96
7,C=C1/C(=C\C=C2/CCC[C@]3(C)[C@@H]([C@H](C)/C=C/[C@H](C)C(C)C)CC[C@@H]23)C[C@@H](O)C[C@@H]1O [Doxercalciferol (Hectorol)],99.3
8,CC(=O)NCCc1ccc(O)c(-c2c(O)c(O)c3c(c2O)C(=O)c2c(cc(O)c(C(=O)O)c2C(=O)O)C3=O)c1,102
9,COc1cc(OC)c2c(=O)cc(-c3ccccc3)oc2c1,90.2
10,C/C1=C\CCC(=O)C2CC(C)(C)C2CC1 (stereo unspecified),93.3
11,Cc1cc(O)c2c(c1O)C(=O)c1c(O)cc(C)c(O)c1C2=O,94.1
12,COc1c2ccoc2cc2oc(C)cc(=O)c12,104
13,Cn1cnc2c(F)c(Nc3ccc(Br)cc3Cl)c(C(=O)NOCCO)cc21 [AZD6244 (Selumetinib)],15.5
14,C#CCCCCCCCCCCCC(O)CC(O)CO (stereo unspecified),55.1
15,CC1(C)C=Cc2cc3ccc(=O)oc3cc2O1,107
16,CN(C)CC(=O)OC[C@@H](O)[C@@H](O)[C@H](O)[C@@H](O)C(=O)O,108
17,CNCc1ccc(-c2[nH]c3cc(F)cc4c3c2CCNC4=O)cc1,89.1
18,CC(C)Cn1cnc2c(N)nc3ccccc3c21 [Imiquimod],47.9
19,Nc1c2ccccc2nc2ccccc12,65
20,CCCCCCCCc1ccc(CCC(N)(CO)CO)cc1 [Fingolimod (FTY720)],76.7
21,CCCCCCCCCc1ccc(OCCOCCOCCOCCOCCOCCOCCOCCOCCO)cc1,37.9
22,CCCCOc1ccc(CC(=O)NO)cc1,115
23,COc1ccc2c(c1)OC1(O)COc3cc(OC)c(OC)cc3C1=C2 (stereo unspecified),102
24,CC1=CCc2c(cc3oc(C)cc(=O)c3c2O)OC1,90.4

row,SMILES,cell viability [%]
1,CCC(=O)O[C@H]1CC[C@H]2[C@@H]3CCc4cc(O)ccc4[C@H]3CC[C@]12C,95.4
2,CS(=O)(=O)Nc1ccc([N+](=O)[O-])cc1Oc1ccccc1,96.7
3,COc1cc(NS(C)(=O)=O)ccc1Nc1c2ccccc2nc2ccccc12,12.8
4,CC(=O)Oc1cc(C)c2c(c1C=O)Oc1c(c(C)c(OC(C)=O)c3c1C(OC(C)=O)OC3=O)OC2=O (stereo unspecified),106
5,CC1(C)C[C@@H]2C(=O)CC[C@H]3O[C@]3(C)CC[C@H]21,104
6,CC(=O)O[C@@H]1C=C[C@]2(C)C(C[C@@H](OC(C)=O)[C@]3(C)C4=CC(=O)O[C@H](c5ccoc5)[C@@]4(C)CCC23)C1(C)C (stereo partly specified),94.4
7,COc1ccc(-c2cc(=O)c3c(OC(C)=O)cc(OC(C)=O)cc3o2)cc1,96.9
8,Oc1ccc([C@H]2Oc3cc(O)cc(O)c3C[C@H]2O)cc1,102
9,CCCCCCc1ccc(O)cc1O,98.6
10,CCCCCCc1ccc(O)cc1O.Nc1c2ccccc2nc2ccccc12,46.4
11,Nc1c2c(nc3ccccc13)CCCC2,105
12,CC(=O)O[C@@H]1CC(=O)[C@@]2(C)C(CC(=O)[C@]3(C)C2CC[C@@]2(C)[C@H](c4ccoc4)OC(=O)C4OC423)C1(C)C (stereo partly specified),100
13,O=c1oc2ccccc2c(O)c1Cc1c(O)c2ccccc2oc1=O,98.1
14,O=C(O)/C=C/C=C/c1ccccc1,121
15,O=C(/C=C/c1cccc(S(=O)(=O)Nc2ccccc2)c1)NO [Belinostat (PXD101)],1.86
16,O=C(O)/C=C/c1ccccc1,105
17,COc1ccc2c(c1)OCc1c-2oc2cc(OC)ccc12,99
18,O=C(Nc1ccc(OC(F)(F)F)cc1)c1sccc1NCc1ccnc2ccccc12,64.7
19,COc1ccc2c(c1)O[C@@H]1COc3cc(OC)c(OC)cc3[C@@H]1C2=O,102
20,C=C(C)[C@@H]1CC=C(CO)CC1,88.1
21,Cc1cc(=O)oc2cc(O)c(O)cc12,98.5
22,Nc1ncnc2c1ncn2[C@@H]1O[C@H](CO)[C@@H](O)[C@@H]1O,93.9
23,Nc1ncnc2c1ncn2[C@@H]1O[C@H](CO)[C@@H](O)[C@H]1O,105
24,OC[C@H]1O[C@@H](n2cnc3c(NCc4ccco4)ncnc32)[C@H](O)[C@@H]1O,5.88
